{"source": "ChEMBL document CHEMBL3988442", "about": "“University of Dundee, Small-Polar-MMV Screening Library” (2021)", "key": {"[1]": {"molecular_target": "T1, Aspartate--tRNA(Asp/Asn) ligase (Mycobacterium tuberculosis (strain ATCC 25618 / H37Rv)) (UniProt P9WFW3)", "T1 sequence (whole entry)": "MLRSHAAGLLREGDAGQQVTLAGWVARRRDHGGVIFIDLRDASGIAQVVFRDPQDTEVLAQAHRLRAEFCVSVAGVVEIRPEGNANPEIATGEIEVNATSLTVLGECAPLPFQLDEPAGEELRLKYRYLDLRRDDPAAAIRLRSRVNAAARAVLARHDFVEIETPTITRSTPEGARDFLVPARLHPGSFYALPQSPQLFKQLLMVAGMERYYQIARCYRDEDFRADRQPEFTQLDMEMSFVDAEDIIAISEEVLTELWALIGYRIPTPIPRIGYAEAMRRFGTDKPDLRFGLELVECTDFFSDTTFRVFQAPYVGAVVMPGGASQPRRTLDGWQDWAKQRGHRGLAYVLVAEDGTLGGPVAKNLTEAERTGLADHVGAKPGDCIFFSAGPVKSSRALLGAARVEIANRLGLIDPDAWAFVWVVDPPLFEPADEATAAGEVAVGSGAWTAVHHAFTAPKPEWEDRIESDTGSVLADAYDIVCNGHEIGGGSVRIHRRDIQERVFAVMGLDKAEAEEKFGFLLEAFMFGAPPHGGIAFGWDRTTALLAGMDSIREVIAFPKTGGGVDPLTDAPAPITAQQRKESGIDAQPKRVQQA", "assay": "Assay for Asp RNA synthetase-1 from Mycobacterium tuberculosis", "assay_type": "functional", "set-up": "scale not given: direction of the effect not stated beside the values", "details": "30 µM"}, "[2]": {"molecular_target": "Shiga toxin 2 (Escherichia coli O157:H7) (UniProt P09385+P09386)", "assay": "E. coli 0.157:H7 Shiga Toxin SOP - stx2 screening assay", "assay_type": "functional", "set-up": "scale not given: direction of the effect not stated beside the values", "details": "30 µM"}}, "data": [{"smiles": "COCC(C)NC(=O)c1cc(Br)c2c(c1)OCCO2", "note": "(stereo not drawn)", "values": [{"measurement": "Percent Effect", "setting": "[1]", "result": -9.24, "unit": "%"}, {"measurement": "Percent Effect", "setting": "[2]", "result": -10.8, "unit": "%"}]}, {"smiles": "c1cnn(CC2CCCN2c2ncnc3ccsc23)c1", "note": "(stereo not drawn)", "values": [{"measurement": "Percent Effect", "setting": "[1]", "result": 3.64, "unit": "%"}, {"measurement": "Percent Effect", "setting": "[2]", "result": 16.1, "unit": "%"}]}, {"smiles": "Cc1ncc(C)c(N2CCCC(CO)(Cc3cccc(Cl)c3)C2)n1", "note": "(stereo not drawn)", "values": [{"measurement": "Percent Effect", "setting": "[1]", "result": 2.71, "unit": "%"}, {"measurement": "Percent Effect", "setting": "[2]", "result": -21.4, "unit": "%"}]}, {"smiles": "O=C(c1ccccc1OCC1CC1)N1CCCC(n2ccnc2)C1", "note": "(stereo not drawn)", "values": [{"measurement": "Percent Effect", "setting": "[1]", "result": 6.48, "unit": "%"}, {"measurement": "Percent Effect", "setting": "[2]", "result": -13.9, "unit": "%"}]}, {"smiles": "Clc1ccccc1-c1nc(CNC2CCc3ncnn3C2)cs1", "note": "(stereo not drawn)", "values": [{"measurement": "Percent Effect", "setting": "[1]", "result": -0.745, "unit": "%"}, {"measurement": "Percent Effect", "setting": "[2]", "result": -6.39, "unit": "%"}]}, {"smiles": "CN(C)S(=O)(=O)N1CCC(Oc2ccc(C#N)cc2)CC1", "values": [{"measurement": "Percent Effect", "setting": "[1]", "result": 0.641, "unit": "%"}, {"measurement": "Percent Effect", "setting": "[2]", "result": -1.14, "unit": "%"}]}, {"smiles": "CN(C)[C@@H]1CCN(C(=O)NC2CCCC2)[C@H]1Cc1cnn(C)c1", "values": [{"measurement": "Percent Effect", "setting": "[1]", "result": -2.75, "unit": "%"}, {"measurement": "Percent Effect", "setting": "[2]", "result": -11.7, "unit": "%"}]}, {"smiles": "Cc1ccc(C(=O)N2CCN(CCc3cccs3)CC2)c(=O)[nH]1", "values": [{"measurement": "Percent Effect", "setting": "[1]", "result": -1.83, "unit": "%"}, {"measurement": "Percent Effect", "setting": "[2]", "result": -29.5, "unit": "%"}]}, {"smiles": "CCOCCCn1c(NC(=O)c2cnn(C)c2)nc2ccccc21", "values": [{"measurement": "Percent Effect", "setting": "[1]", "result": -2.49, "unit": "%"}, {"measurement": "Percent Effect", "setting": "[2]", "result": 22.6, "unit": "%"}]}, {"smiles": "CCn1c(C)cc(C(=O)N2CCCC(n3nc(C)nc3C)C2)c1C", "note": "(stereo not drawn)", "values": [{"measurement": "Percent Effect", "setting": "[1]", "result": -4.26, "unit": "%"}, {"measurement": "Percent Effect", "setting": "[2]", "result": 16, "unit": "%"}]}, {"smiles": "c1coc(CN2C[C@H](OCC3CCOCC3)[C@H]3COC[C@H]32)c1", "values": [{"measurement": "Percent Effect", "setting": "[1]", "result": 1.73, "unit": "%"}, {"measurement": "Percent Effect", "setting": "[2]", "result": 12.6, "unit": "%"}]}, {"smiles": "Cc1nc(CC(=O)N2CCC[C@H]2c2nc(C(C)C)no2)cs1", "values": [{"measurement": "Percent Effect", "setting": "[1]", "result": -2.23, "unit": "%"}, {"measurement": "Percent Effect", "setting": "[2]", "result": 4.58, "unit": "%"}]}, {"smiles": "COc1ccc(CN2CCc3nc(C4CCCCN4C)ncc3C2)cc1", "note": "(stereo not drawn)", "values": [{"measurement": "Percent Effect", "setting": "[1]", "result": 3.22, "unit": "%"}, {"measurement": "Percent Effect", "setting": "[2]", "result": -19.9, "unit": "%"}]}, {"smiles": "CSc1sc(NC(=O)Cc2c(C)nc(C)[nH]c2=O)nc1C", "values": [{"measurement": "Percent Effect", "setting": "[1]", "result": -2.08, "unit": "%"}, {"measurement": "Percent Effect", "setting": "[2]", "result": -7.28, "unit": "%"}]}, {"smiles": "Cn1nc(C2CCCN(C(=O)Cc3ccsc3)C2)c2nccnc21", "note": "(stereo not drawn)", "values": [{"measurement": "Percent Effect", "setting": "[1]", "result": -0.402, "unit": "%"}, {"measurement": "Percent Effect", "setting": "[2]", "result": 7.06, "unit": "%"}]}, {"smiles": "Cc1ccc(CNC(=O)CCSCc2csc(C)n2)cn1", "values": [{"measurement": "Percent Effect", "setting": "[1]", "result": -3.37, "unit": "%"}, {"measurement": "Percent Effect", "setting": "[2]", "result": -2.37, "unit": "%"}]}, {"smiles": "Cn1cc(CN2CCC3(CCCN(Cc4ccccn4)C3)CC2)cn1", "values": [{"measurement": "Percent Effect", "setting": "[1]", "result": -0.638, "unit": "%"}, {"measurement": "Percent Effect", "setting": "[2]", "result": -6.22, "unit": "%"}]}, {"smiles": "Cc1cnn(CC(C)NCc2csc(-c3cnn(C)c3)n2)c1", "note": "(stereo not drawn)", "values": [{"measurement": "Percent Effect", "setting": "[1]", "result": 1.91, "unit": "%"}, {"measurement": "Percent Effect", "setting": "[2]", "result": -23.5, "unit": "%"}]}, {"smiles": "COC(=O)CN(C)C1CCc2ccccc21", "note": "(stereo not drawn)", "values": [{"measurement": "Percent Effect", "setting": "[1]", "result": -6.57, "unit": "%"}, {"measurement": "Percent Effect", "setting": "[2]", "result": 28.1, "unit": "%"}]}]}
